Source: PubChem BioAssay (Tox21)
Records with an inconclusive call do not appear. The source made the active and inactive calls. Unless noted, calls come from the whole dose curve; as a rule, active = well fitted curve in the direction sought with a large enough effect in the repeat runs; inconclusive = weak or mixed curves; inactive = no such curve, though single readings can be large; an effect the other way counts as inactive or inconclusive.

Experiments:
[1] = biological target: Thyrotropin receptor (Homo sapiens) (UniProt P16473); experiment: qHTS assay to identify small molecule agonists of the thyroid stimulating hormone receptor (TSHR) signaling pathway (AID 1224843; calls by dose curve; note: nearly all actives have a fitted effect of over 45% in size)
Thyrotropin receptor (Homo sapiens), sequence (P16473 whole entry, looked up): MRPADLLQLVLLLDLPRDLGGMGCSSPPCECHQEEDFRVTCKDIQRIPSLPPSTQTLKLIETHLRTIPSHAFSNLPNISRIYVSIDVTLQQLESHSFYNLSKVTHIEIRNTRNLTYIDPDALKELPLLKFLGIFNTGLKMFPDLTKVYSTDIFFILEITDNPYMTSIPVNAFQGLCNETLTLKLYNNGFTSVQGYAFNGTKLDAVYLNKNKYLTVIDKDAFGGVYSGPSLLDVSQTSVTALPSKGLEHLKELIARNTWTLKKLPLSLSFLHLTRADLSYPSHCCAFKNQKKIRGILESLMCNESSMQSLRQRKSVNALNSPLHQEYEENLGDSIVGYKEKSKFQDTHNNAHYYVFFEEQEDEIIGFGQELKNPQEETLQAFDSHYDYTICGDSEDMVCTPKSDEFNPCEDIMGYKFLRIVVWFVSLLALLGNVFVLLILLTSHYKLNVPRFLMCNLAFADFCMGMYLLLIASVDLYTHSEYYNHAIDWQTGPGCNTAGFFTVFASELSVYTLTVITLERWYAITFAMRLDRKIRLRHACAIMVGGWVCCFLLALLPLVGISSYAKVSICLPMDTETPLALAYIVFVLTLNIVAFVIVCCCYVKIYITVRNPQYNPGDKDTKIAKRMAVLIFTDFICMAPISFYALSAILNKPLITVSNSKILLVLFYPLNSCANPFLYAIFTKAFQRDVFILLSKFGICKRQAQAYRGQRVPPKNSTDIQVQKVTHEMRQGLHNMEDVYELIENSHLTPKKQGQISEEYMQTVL
Method in brief: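 Screening of the Tox21 10K collection used HEK293 cells engineered with TSHR at 800 cells per well. After a 30-min room-temperature compound exposure, HTRF cAMP reagents were added and fluorescence recorded 1 h later.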

[2] = qHTS assay to identify small molecule agonists of the hypoxia (HIF-1) signaling pathway - cell viability counter screen (AID 1224844; calls by dose curve; note: nearly all actives have a fitted effect of over 50% in size)
Method in brief: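 HRE-bla ME-180 cells, 2,000/well in 0.5% dialyzed FBS medium, treated 17 h at 37C with compounds. Viability read in the same wells as the bla reporter, by CellTiter-Glo luminescence after 30 min at room temperature.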

[3] = qHTS assay to identify small molecule agonists of H2AX (AID 1224845; active = well fitted activation curve with a large enough effect in the signal ratio in the repeat runs, not every such curve was filed as active; the % refers to the signal ratio)
Method in brief: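 Phospho-H2AX Ser139 measured by HTRF (ex 320 nm; em 665 and 620 nm) after 24 hr antibody incubation. Compounds, 15 concentrations, 0.76% DMSO, were applied to CHO-K1 cells for 3hr at 37C before lysis.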

[4] = qHTS assay to identify small molecule agonists of the hypoxia (HIF-1) signaling pathway (AID 1224846; active = well fitted activation curve with a large enough effect in the signal ratio in the repeat runs, not every such curve was filed as active; the % refers to the signal ratio)
Method in brief: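 HRE-bla ME-180 beta-lactamase reporter cells in medium with 0.5% dialyzed FBS, pre-incubated 5 h then exposed to compounds 17 h at 37C, 5% CO2; reporter induction read with CCF4-AM FRET substrate.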

[5] = qHTS assay to identify small molecule agonists of H2AX - cell viability counter screen (AID 1224847; calls by dose curve;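 note: wild-type CHO-K1 cells; top concentration of the series differs between compounds; nearly all actives have a fitted effect of over 30% in size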)
Method in brief: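 Cells plated first: CHO-K1, 1000 per well in 10% FBS medium, incubated overnight at 37C. Then 15-point compound titration added (final DMSO 0.76%) for 3 hr. Finally CellTiter-Glo added and luminescence read.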

[6] = qHTS assay to identify small molecule antagonists of the estrogen related receptor (ERR) signaling pathway from Tox21 library (AID 1224848); note: nearly all actives have a fitted effect of over 50% in size
Method in brief: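 Antagonist-mode screen of the Tox21 10K library in an NTP-provided ERR reporter cell line; 18 h compound exposure at 37 C, luminescence measured with ONE-Glo.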

[7] = qHTS assay to identify small molecule agonists of the estrogen related receptor (ERR) signaling pathway from Tox21 library (AID 1224849; calls by dose curve; note: nearly all actives have a fitted effect of over 15% in size); details: ERR reporter cell line, ONE-Glo luciferase, 18 h; at 92.4 µM (top of the series) unless noted
Method in brief: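 ERR reporter cells (NTP line) pre-incubated 6 hours at 37 C, then exposed to compounds for 18 hours at 37 C. ONE-Glo luciferase luminescence was read after 30 minutes at room temperature.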

[8] = qHTS RealTime-Glo MT Cell Viability Assay in HepG2 cells - 24 hour (AID 1224867); note: nearly all actives have a fitted effect of over 50% in size
Method in brief: (§1)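 HepG2 suspension premixed with RealTime-Glo reagents is plated at 600 cells per well and left 5 h at 37 C/5% CO2. Compounds in DMSO then go in, and bioluminescence reflecting viable cell number is recorded over 40 h.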

[9] = qHTS RealTime-Glo MT Cell Viability Assay in HEK293 cells - 32 hour (AID 1224868); note: top concentration of the series differs between compounds; nearly all actives have a fitted effect of over 50% in size
Method in brief: (§2)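 Reads taken at 0, 8, 16, 24, 32 and 40 h from the same wells. HEK293 cells (600/well) carried RealTime-Glo reagents from seeding, with compound added after a 5 h settle at 37 C.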

[10] = qHTS RealTime-Glo MT Cell Viability Assay in HepG2 cells - 40 hour (AID 1224870); note: nearly all actives have a fitted effect of over 50% in size
Method in brief: (§3)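 Real-time viability: cells seeded at 600 per well together with NanoLuc and cell-permeant prosubstrate, compounds added after 5 h incubation. Luminescence tracked at 0, 8, 16, 24, 32 and 40 h of exposure.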

[11] = A CellTox Green Cytotoxicity Assay to monitor cytotoxicity in HEK293 cells - 40 hour (AID 1224871); note: nearly all actives have a fitted effect of over 45% in size
Method in brief: (§4)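 HEK293 cells, 600/well, were preincubated 5 hours and then exposed to compounds at 37 C for up to 40 hours. A cell-impermeant cyanine dye staining dead-cell DNA was read by fluorescence at 0, 8, 16, 24, 32 and 40 h time points.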

[12] = qHTS RealTime-Glo MT Cell Viability Assay in HEK293 cells - 16 hour (AID 1224872)
Method in brief: as §2

[13] = qHTS RealTime-Glo MT Cell Viability Assay in HepG2 cells - 8 hour (AID 1224873); note: nearly all actives have a fitted effect of over 55% in size
Method in brief: as §3

[14] = A CellTox Green Cytotoxicity Assay to monitor cytotoxicity in HEK293 cells - 24 hour (AID 1224875); note: nearly all actives have a fitted effect of over 45% in size
Method in brief: as §4

[15] = A CellTox Green Cytotoxicity Assay to monitor cytotoxicity in HepG2 cells - 16 hour (AID 1224876); note: nearly all actives have a fitted effect of over 45% in size
Method in brief: (§5)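 HepG2 cells, 600/well, preincubated 5 h with CellTox Green dye, then exposed to Tox21 compounds in DMSO at 37 C for up to 40 h. Dead-cell DNA fluorescence read at the indicated time point.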

[16] = qHTS RealTime-Glo MT Cell Viability Assay in HepG2 cells - 32 hour (AID 1224877); note: nearly all actives have a fitted effect of over 55% in size
Method in brief: as §1

[17] = A CellTox Green Cytotoxicity Assay to monitor cytotoxicity in HepG2 cells - 24 hour (AID 1224878); note: nearly all actives have a fitted effect of over 45% in size
Method in brief: as §5

[18] = A CellTox Green Cytotoxicity Assay to monitor cytotoxicity in HepG2 cells - 40 hour (AID 1224879); note: nearly all actives have a fitted effect of over 40% in size
Method in brief: as §5

[19] = A CellTox Green Cytotoxicity Assay to monitor cytotoxicity in HEK293 cells - 0 hour (AID 1224869); note: nearly all actives have a fitted effect of over 50% in size
Method in brief: as §4

[20] = qHTS RealTime-Glo MT Cell Viability Assay in HEK293 cells - 40 hour (AID 1224874); details: RealTime-Glo luminescence; max response: hits give low values; note: nearly all actives have a fitted effect of over 50% in size
Method in brief: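 600 cells/well were plated with the nonlytic NanoLuc/prosubstrate reagent, pre-incubated 5 h, then given 23 nL of compound in DMSO. Incubation at 37 C for 40 h, with luminescence from viable-cell-reduced substrate read repeatedly from 0 h.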
% is set by controls: 0 for no effect and ±100 for the full control effect.

CN(C)CCCNCCCN(C)C
inactive: Potency [1] | Potency [2] | outcome [3] | outcome [4] | Potency [5] | Potency [6] | activity change, positive = activation [7] -4.23% | Potency [8] | Potency [9] | Potency [10] | Potency [11] | Potency [12] | Potency [13] | Potency [14] | Potency [15] | Potency [16] | Potency [17] | Potency [18]

C=COCC1CCC(CO)CC1 (stereo not given)
inactive: Potency [1] | Potency [2] | outcome [3] | outcome [4] | Potency [5] | Potency [6] | Potency [8] | Potency [9] | Potency [19] | Potency [10] | Potency [11] | Potency [12] | Potency [13] | max response [20] 11.5% | Potency [14] | Potency [15] | Potency [17] | Potency [18]

C[C@H]1C[C@@H](O)CC(C)(C)C1
inactive: Potency [1] | Potency [2] | outcome [3] | outcome [4] | Potency [5] | Potency [6] | activity change, positive = activation [7] 0.742% | Potency [8] | Potency [9] | Potency [10] | Potency [12] | Potency [13] | max response [20] -10.6% | Potency [15] | Potency [16] | Potency [17] | Potency [18]

C[N+](C)(C)CC(O)CC(=O)[O-] (stereo not given)
inactive: Potency [1] | Potency [2] | outcome [3] | outcome [4] | Potency [5] | Potency [6] | activity change, positive = activation [7] 3.63% [at 42.5 µM] | Potency [8] | Potency [19] | Potency [10] | Potency [11] | Potency [12] | Potency [13] | max response [20] -3.45% | Potency [14] | Potency [15] | Potency [16] | Potency [17] | Potency [18]

C=CCCCCCCCCC=O
inactive: Potency [1] | Potency [2] | outcome [3] | outcome [4] | Potency [5] | Potency [6] | activity change, positive = activation [7] -2.86% | Potency [8] | Potency [9] | Potency [10] | Potency [11] | Potency [12] | Potency [13] | max response [20] -1.95% | Potency [14] | Potency [15] | Potency [17] | Potency [18]

CCOC(=O)c1cccc(N)c1
inactive: Potency [1] | Potency [2] | outcome [3] | outcome [4] | Potency [5] | Potency [6] | activity change, positive = activation [7] -2.77% [at 42.5 µM] | Potency [8] | Potency [19] | Potency [10] | Potency [11] | Potency [12] | Potency [13] | max response [20] 3.26% | Potency [14] | Potency [16] | Potency [17] | Potency [18]

CCC(C)S (stereo not given)
inactive: activation [1] -2.63% [at 3.27 µM] | activity change, negative = cytotoxicity [2] 6.65% [at 2.72 µM] | activation (H2AX phosphorylation) [3] -0.0858% [at 5.45 µM] | activation [4] -1.24% [at 2.67 µM] | activity change, negative = cytotoxicity [5] 4.19% [at 5.43 µM] | activity, negative = inhibition [6] 2.44% [at 3.27 µM] | activity change, positive = activation [7] 2.37% [at 3.27 µM] | activity change, negative = cytotoxicity [8] 1.23% [at 2.72 µM] | activity change, negative = cytotoxic [9] 3.1% [at 2.72 µM] | activity change, negative = cytotoxic [10] 2.53% [at 2.72 µM] | cytotoxicity increase [11] -0.869% [at 2.72 µM] | activity change, negative = cytotoxicity [12] 0.797% [at 2.72 µM] | viability change, negative = cytotoxic [13] 0.999% [at 2.72 µM] | max response [20] 2.1% | activity change [14] 2.02% [at 2.72 µM, hits give high values] | activity change, negative = cytotoxic [16] -0.778% [at 2.72 µM] | cytotoxicity [17] 1.18% [at 2.72 µM] | cytotoxicity increase [18] -0.0934% [at 2.72 µM]

CCCCNC(=O)NCCCC
inactive: Potency [1] | Potency [2] | outcome [3] | outcome [4] | Potency [5] | Potency [6] | Potency [8] | Potency [9] | Potency [19] | Potency [10] | Potency [11] | Potency [12] | Potency [13] | max response [20] -3.77% | Potency [14] | Potency [15] | Potency [16] | Potency [17] | Potency [18]

NS(=O)(=O)c1ccccc1Cl
inactive: Potency [1] | Potency [2] | outcome [3] | outcome [4] | Potency [5] | Potency [6] | Potency [8] | Potency [9] | Potency [19] | Potency [10] | Potency [11] | Potency [12] | Potency [13] | max response [20] -11.8% | Potency [14] | Potency [15] | Potency [16] | Potency [17] | Potency [18]

O=C1CC2CC1C1CCCC21 (stereo not given)
inactive: Potency [1] | Potency [2] | outcome [3] | outcome [4] | Potency [5] | Potency [6] | activity change, positive = activation [7] -0.257% | Potency [8] | Potency [9] | Potency [10] | Potency [12] | Potency [13] | max response [20] -4.86% | Potency [15] | Potency [16] | Potency [17] | Potency [18]

CCC=O
inactive: Potency [1] | Potency [2] | outcome [3] | outcome [4] | Potency [5] | Potency [6] | activity change, positive = activation [7] 0.85% | Potency [8] | Potency [10] | Potency [11] | Potency [12] | Potency [13] | Potency [14] | Potency [15] | Potency [16] | Potency [17] | Potency [18]

CC(C)OC(=O)c1ccccc1
inactive: Potency [1] | Potency [2] | outcome [3] | outcome [4] | Potency [5] | Potency [6] | Potency [8] | Potency [9] | Potency [19] | Potency [10] | Potency [11] | Potency [12] | Potency [13] | max response [20] 0.492% | Potency [14] | Potency [15] | Potency [16] | Potency [17] | Potency [18]

O=S(O)CO
inactive: Potency [1] | Potency [2] | outcome [3] | outcome [4] | Potency [5] | Potency [6] | activity change, positive = activation [7] 4.77% | Potency [8] | Potency [9] | Potency [10] | Potency [11] | Potency [12] | Potency [13] | max response [20] 10.1% | Potency [14] | Potency [15] | Potency [16] | Potency [17] | Potency [18]

Cc1sccc1Br
inactive: Potency [1] | Potency [2] | outcome [3] | outcome [4] | Potency [5] | Potency [6] | activity change, positive = activation [7] -1.02% [at 42.5 µM] | Potency [8] | Potency [9] | Potency [10] | Potency [11] | Potency [12] | Potency [13] | max response [20] 6.36% | Potency [14] | Potency [15] | Potency [16] | Potency [17] | Potency [18]
